# Shown are actives, neighbours in structure and some others; about 1.1% of the full set was active somewhere.
# AGP1-GFP MLPCN: alters AGP1-GFP fluorescence in TOR pathway yeast screen | GFP response vs DMSO, % at 10 µM | actives 0.02% (n = 320,000) | S. cerevisiae AGP1-GFP multiplex flow cytometry, 3 h; GFP as percent of DMSO wells | AID 2066;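 active = GFP response relative to DMSO above a set limit, near screen average plus 3 SD, cut at about 150% in these data; inconclusive = fewer than 70 cells counted for the yeast strain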;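 also: median GFP channel fluorescence of the gated AGP1 strain per well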
# LAP4-GFP MLPCN: modulators of TOR pathway LAP4-GFP in S. cerevisiae. actives 0.34% (n = 320,000). GFP response vs DMSO, % at 10 µM. S. cerevisiae LAP4-GFP multiplex, flow cytometry GFP, 3 h; median GFP as percent of DMSO wells. AID 2023;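 active = GFP response vs DMSO above a set limit, about the screen mean plus 3 SD, cut at about 150% in these data; inconclusive = under 70 cell events counted for the yeast strain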
# VLA-4 inh: inhibition in a human VLA-4 binding assay; inhibition, % (about 7 µM as worked out from the volumes in the protocol); P13612; VLA-4 expressing cells, ligand binding flow cytometry; actives 0.2% (n = 330,000); AID 2557; in the data active = inhibition above about 50%
# MEP2-GFP yeast: modulators of TOR pathway MEP2-GFP in S. cerevisiae. S. cerevisiae MEP2-GFP strain, flow cytometry GFP, 3 h; 100% = DMSO control level. GFP response vs DMSO, % at 10 µM. actives 0.51% (n = 330,000). AID 2016;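 active = GFP response versus DMSO above a set limit, roughly screen mean plus 3 SD, cut at about 180% in these data; inconclusive = fewer than 70 cells counted for a yeast strain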;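 also: median GFP fluorescence of the barcode-gated MEP2-GFP cells per well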
# RPL19A-GFP yeast: alters RPL19A-GFP fluorescence in TOR pathway yeast screen; percent response vs DMSO, % at 10 µM; AID 2025; S. cerevisiae RPL19A-GFP strain, flow cytometry, 3 h; hits give low values; actives 0.3% (n = 330,000);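 active = percent response vs DMSO below 50%; inconclusive = fewer than 70 events counted for the yeast strain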;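 also: median channel GFP fluorescence of the barcoded RPL19A-GFP strain; ratio of sample median GFP to plate DMSO average so 100% = DMSO; lower means less RPL19A-GFP as with rapamycin TOR inhibition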
# CIT2 TOR yeast: alters CIT2-GFP fluorescence in TOR pathway yeast screen; S. cerevisiae CIT2-GFP strain, flow cytometry, 3 h; 100 means same as DMSO wells; GFP response vs DMSO, % at 10 µM; actives 0.065% (n = 320,000); AID 2029;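 active = GFP response relative to DMSO above a set limit, near the screen mean plus 3 SD, cut at about 150% in these data; inconclusive = Fewer than 70 cells measured for a yeast strain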;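 also: ratio of well median GFP fluorescence to mean of DMSO wells on the plate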
# * marks the source's active call; other numbers are inactive results; i = inactive; ? = inconclusive; . = not tested or not shown; + = active, no number; [ ] = dose if it differs, or a comment.
SMILES,AGP1-GFP MLPCN,LAP4-GFP MLPCN,VLA-4 inh,MEP2-GFP yeast,RPL19A-GFP yeast,CIT2 TOR yeast
Cc1cccn2c(=O)c3cc(C(=O)NC4CCCC4)c(=N)n(CCCN4CCOCC4)c3nc12,21,90,7,317*[may fluoresce violet],58,?
Cc1cccc(/C=C/c2onc(C)c2[N+](=O)[O-])n1,92,204*,9,92,88,78
O=C(COC(=O)c1cnccn1)NC1CCCc2ccccc21 (stereo not drawn),93,95,-5,98,96,98
Cc1cccc(N2CCN(C(=O)[C@H](C)N3C(=O)C4CC=CCC4C3=O)CC2)c1C (stereo partly drawn),101,94,-11,98,101,106
CCCCCCc1cc2cc(-c3nnc(-c4ccccc4O)o3)c(=O)oc2cc1O,25,93,i,180*[may fluoresce violet],48*[may fluoresce violet],?
COc1cc(C(CCN2CCCC2)c2c(OC)cc(OC)c3c(-c4ccccc4)cc(=O)oc23)cc(OC)c1OC (stereo not drawn),?,69,-5,284*[may fluoresce violet],43*[may fluoresce violet],?
CCOc1ccc(NC(=O)CCC(=O)NNC(=O)COc2ccc(C)cc2Br)cc1,?,?,-7,?,46*[may fluoresce violet],?
Cc1ccc(-n2nc3c(c2NC(=O)C2CC2)CS(=O)(=O)C3)cc1,96,98,23,95,96,94
Cc1occc1-c1nnc(SCC(=O)N2CC(=O)Nc3ccccc32)n1CC(C)C,29,86,-10,197*[may fluoresce violet],37*[may fluoresce violet],?
CC(Sc1nc2ncc(Cl)cc2[nH]1)C(=O)Nc1ccc(C(N)=O)cc1 (stereo not drawn),98,99,-5,93,91,95
CN1C(=O)[C@@H]2[C@H](C1=O)[C@@H]1C(=O)Nc3ccccc3C(=O)N1[C@@H]2c1cccc(Br)c1,78,127,10,90,92,65
Cc1cc(C(=O)OCC(=O)N2CCN(C(=O)c3ccco3)CC2)c(C)n1-c1ccc(F)cc1,97,97,5,97,98,.
CCC/C(C#Cc1ccsc1)=C1/c2ccccc2C(=O)N1c1ccccc1,92,89,-3,97,91,90
CCOC(=O)N1CCN(C(=O)CN(c2ccc(Oc3ccccc3)cc2)S(C)(=O)=O)CC1,91,94,-3,95,95,96
O=S(=O)(c1ccc(Cl)cc1)c1cnc(-c2cccnc2)nc1-c1ccccc1,?,92,-7,221*[may fluoresce violet],56,?
OC(c1ccccc1)(c1ccccc1)c1ccn[nH]1,103,93,33,104,101,96
CC[C@@H]1C=C(C(=O)O)[C@H](c2ccc(Cl)cc2)N1S(=O)(=O)c1ccc(C)cc1,102,93,-40,98,103,94
COc1cccc(S(=O)(=O)NCc2ccc(C(=O)NCC3CCCO3)cc2)c1 (stereo not drawn),24,97,2,190*[may fluoresce violet],65,?
O=C(CCS(=O)(=O)c1ccccc1)OCc1ccc([N+](=O)[O-])cc1,91,88,-9,98,92,101
CSc1ccc(/C=N/NC(=O)c2cccc(O)c2)cc1,24,97,-8,188*[may fluoresce violet],62,?
Cc1occc1-c1nnc(-c2cc([N+](=O)[O-])cc([N+](=O)[O-])c2)o1,90,172*,-4,99,79,70
C[C@H](CO)N1C[C@H](C)[C@@H](CN(C)Cc2ccccc2)Oc2ccc(NC(=O)CCCCCC(=O)Nc3ccccc3N)cc2C1=O,.,.,2,.,.,.
Cc1ccc2nc(NCc3ccc(F)cc3)c3nncn3c2c1,90,111,-3,152,32*,92
O=C(COC(=O)c1ccco1)NCc1cccs1,.,93,6,355*[may fluoresce violet],28*[may fluoresce violet],?
COc1ccccc1NC1=C(C)C(=O)CC1,17,90,0,315*[may fluoresce violet],90,?
SMILES,AGP1-GFP MLPCN,LAP4-GFP MLPCN,VLA-4 inh,MEP2-GFP yeast,RPL19A-GFP yeast,CIT2 TOR yeast
COc1ccc(C2(CNC(C)=O)CCCC2)cc1OC,105,106,-4,100,99,104
O=c1oc2c(CN3CCN(CCO)CC3)c(O)ccc2cc1-c1ccccn1,?,?,27,?,40*[may fluoresce violet],?
CC(OC(=O)c1ccco1)C(=O)Nc1ncc(Cl)cc1Cl (stereo not drawn),93,104,-20,92,98,88
CN(C)S(=O)(=O)c1ccc(C(=O)Nc2cccnc2)cc1,89,89,-7,101,99,99
CCOc1ccc2nc(NC(=O)CN3CCC(n4nnc5cc(F)ccc54)CC3)sc2c1,?,?,-1,178*[may fluoresce violet],58,?
CC1CCCCC12NC(=O)N(CC(=O)N1CCN(Cc3ccc(C#N)cc3)CC1)C2=O (stereo not drawn),96,100,0,96,98,102
CN(CC(O)CN1CCOCC1)S(=O)(=O)O (stereo not drawn),100,103,8,95,96,85
C=CCNC(=S)NNC(=O)c1ccc(OCCC)cc1,108,106,8,105,101,96
N=c1c(C(=O)NC2CCCCC2)cc2c(=O)n3ccccc3nc2n1Cc1ccco1,?,79,7,243*[may fluoresce violet],56,?
C[C@H](NCc1c[nH]c2ccccc12)c1ccccc1,89,82,-11,89,81,90
Cc1cc2c(cc1C)CSC(c1c(O)ccc3ccccc13)SC2,?,71,4,232*[may fluoresce violet],62,?
Cc1cccc(NC(=O)CC2SC(=O)N(c3ccccc3)C2=O)c1 (stereo not drawn),87,165*,-9,101,94,87
N#Cc1cc(Sc2ccccn2)c([N+](=O)[O-])cc1C#N,110,156*,-49,127,113,158*
O=C(COC(=O)c1cc(S(=O)(=O)N2CCCC2)ccc1O)Nc1ccccc1Br,107,111,-10,107,101,111
C/C(=N\NC(=O)c1c(Br)c(C)nn1C)c1cccc(NC(=O)C2CCC2)c1,126,138,31,156,89,162*
Cc1cc(C)cc(N(C(=O)CCC(=O)Nc2ccccn2)C(C(=O)NC(C)C)c2ccc(O)cc2)c1 (stereo not drawn),25,105,9,301*[may fluoresce violet],42*[may fluoresce violet],?
O=C(CSc1nnc(-c2ccccc2)o1)N1CCCC1,?,68,-8,180*[may fluoresce violet],39*[may fluoresce violet],?
Cc1cccc(N2CCN(c3ccc4cc(S(=O)(=O)N5CCCCC5)ccc4n3)CC2)c1C,17,92,3,163,27*[may fluoresce violet],?
CCN(CC)CCCN(Cc1cc2cc(OC)c(OC)cc2[nH]c1=O)C(=O)Nc1ccccc1,99,109,-25,104,100,104

# Screens: PubChem BioAssay, NMMLSC
